About 79,000 compounds went through this panel and 15% of them were active in at least one assay; those are over-represented in the sample as a whole. Active and inactive are the calls of the source. Cut-off read from the data, not from the text of the source: active = growth inhibition above about 70%; inactive = the rest.
What was measured:
[1] = NCI Yeast Anticancer Drug Screen. Data for the rad52 strain (AID 147);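 note: 0% = growth of vehicle-treated control cultures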; details: S. cerevisiae rad52 mutant growth inhibition, active compounds read high
Procedure, shortened: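 Yeast strain carrying a DNA damage repair alteration was exposed to test compounds. Growth inhibition was measured relative to vehicle-treated controls.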

[2] = NCI Yeast Anticancer Drug Screen. Data for the wt1 strain (AID 149);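 note: 0% = growth of vehicle-treated wt1 cultures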; details: S. cerevisiae wt1 strain (SPY 50644) growth inhibition, active compounds read high
Procedure, shortened: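 Growth inhibition read against vehicle controls after compound exposure of the wt1 yeast strain.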

[3] = NCI Yeast Anticancer Drug Screen. Data for the rad50EPP+ strain (AID 151);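 note: 0% = growth of vehicle-treated control cultures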; details: S. cerevisiae rad50 mutant strain, active compounds read high
Procedure, shortened: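 Yeast strain carrying rad50 alteration (rad50EPP+) exposed to compounds; growth inhibition measured relative to vehicle-treated controls.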

[4] = NCI Yeast Anticancer Drug Screen. Data for the rad50 strain (AID 155);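 note: 0% = growth of vehicle-only cultures of the same strain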; details: S. cerevisiae rad50 strain growth inhibition, active compounds read high
Procedure, shortened: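 Readout: growth inhibition relative to vehicle-treated cultures. Compound exposure was carried out in a genetically defined yeast strain deficient in DNA damage repair.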

[5] = NCI Yeast Anticancer Drug Screen. Data for the mec2-1 strain (AID 157); details: S. cerevisiae mec2-1 strain, active compounds read high
Procedure, shortened: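 mec2-1 yeast strain, carrying an alteration in DNA damage repair or cell cycle control, was exposed to compounds; growth inhibition was measured relative to vehicle-treated controls.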

[6] = NCI Yeast Anticancer Drug Screen. Data for the rad14 strain (AID 159);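 note: 0% = growth of vehicle-treated control cultures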; details: S. cerevisiae rad14 strain growth inhibition, active compounds read high
Procedure, shortened: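 Growth inhibition vs vehicle controls; genetically altered yeast strain (DNA damage repair defect) treated with test compounds.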

[7] = NCI Yeast Anticancer Drug Screen. Data for the sgs1 mgt1 strain (AID 161);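 note: 0% = growth of cultures given vehicle only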; details: S. cerevisiae sgs1 mgt1 strain, active compounds read high
Procedure, shortened: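 Yeast cells carrying a defined DNA-repair defect were exposed to test compounds. Growth inhibition was measured relative to vehicle-treated controls.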

[8] = NCI Yeast Anticancer Drug Screen. Data for the CLN2oe strain (AID 163);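 note: 0% = growth of vehicle-only control cultures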; details: S. cerevisiae CLN2oe strain, active compounds read high
Procedure, shortened: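 Yeast cells carrying a defined cell-cycle control alteration were exposed to test compounds. Growth inhibition was scored against vehicle-treated control cultures.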

[9] = NCI Yeast Anticancer Drug Screen. Data for the cln2 rad14 strain (AID 165);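 note: 0% = growth equal to vehicle treated cultures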; details: S. cerevisiae cln2 rad14 strain, active compounds read high
Procedure, shortened: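 Yeast carrying cln2 and rad14 alterations (cell cycle control and DNA damage repair) were exposed to compounds. Growth inhibition was measured against vehicle-treated controls.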

[10] = NCI Yeast Anticancer Drug Screen. Data for the bub3 strain (AID 167); details: S. cerevisiae bub3 mutant strain, active compounds read high
Procedure, shortened: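 Readout: yeast growth inhibition, expressed relative to vehicle-only wells. The test organism is a mutant strain from a panel with lesions in DNA repair or checkpoint genes.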

[11] = NCI Yeast Anticancer Drug Screen. Data for the wt2 strain (AID 169);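 note: 0% = growth of vehicle-treated yeast cultures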; details: S. cerevisiae wt2 strain growth inhibition, active compounds read high
Procedure, shortened: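 Yeast cells were exposed to test compounds, and growth inhibition was measured relative to vehicle-treated controls.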

[12] = NCI Yeast Anticancer Drug Screen. Data for the mlh1 strain (AID 171);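 note: 0% = growth of vehicle-treated control cultures of the same strain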; details: S. cerevisiae mlh1 strain growth inhibition, active compounds read high
Procedure, shortened: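 Yeast carrying a defined genetic alteration in DNA damage repair or cell cycle control were exposed to test compounds. Growth inhibition was measured relative to vehicle-treated controls.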

[13] = NCI Yeast Anticancer Drug Screen. Data for the sgs1 strain (AID 173);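 note: 0% = growth of vehicle-only control cultures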; details: S. cerevisiae sgs1 mutant, active compounds read high
Procedure, shortened: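 Yeast mutant strains carrying defined defects in DNA damage repair or cell cycle control were exposed to test compounds. Growth inhibition was scored against vehicle-treated controls.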

[14] = NCI Yeast Anticancer Drug Screen. Data for the mlh1 rad18 strain (AID 175); details: S. cerevisiae mlh1 rad18 strain growth inhibition, active compounds read high
Procedure, shortened: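 Growth inhibition of the yeast strain was measured after compound exposure and expressed relative to vehicle-treated controls. The strain carries defined defects in DNA damage repair.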

[15] = NCI Yeast Anticancer Drug Screen. Data for the rad18 strain (AID 177); details: S. cerevisiae rad18 mutant growth inhibition, active compounds read high
Procedure, shortened: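 Yeast carrying a defined DNA damage repair alteration were exposed to compounds. Growth inhibition was expressed relative to vehicle-treated controls.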

[16] = at 5.0 µM (retest, dose inferred, filed as 0.5)
[17] = at 50.0 µM (retest, dose inferred, filed as 5.0)

Measured: growth inhibition

Oc1ccc(Br)cc1C=NC1CCCCC1
inactive: [1]; at 1.2 µM 0% | [1]; at 3.7 µM 15% | [1]; at 11.0 µM 35% | [2]; at 1.2 µM -24% | [2]; at 3.7 µM -18% | [2]; at 11.0 µM 6% | [3]; at 1.2 µM 3% | [3]; at 3.7 µM 12% | [3]; at 11.0 µM 35% | [4]; at 1.2 µM -14% | [4]; at 3.7 µM -18% | [4]; [16] 44% | [4]; at 11.0 µM 49% | [4]; [17] 45% | [5]; at 1.2 µM -24% | [5]; at 3.7 µM -21% | [5]; [16] 47% | [5]; at 11.0 µM 11% | [5]; [17] 60% | [6]; at 1.2 µM 15% | [6]; at 3.7 µM 24% | [7]; [16] -2% | [8]; at 1.2 µM -3% | [8]; at 3.7 µM 1% | [8]; at 11.0 µM 12% | [8]; at 33.0 µM 39% | [9]; [16] 53% | [9]; at 50.0 µM 57% | [10]; at 1.2 µM -4% | [10]; at 3.7 µM 2% | [10]; [16] 46% | [10]; at 11.0 µM 5% | [10]; at 33.0 µM 59% | [11]; at 1.2 µM -2% | [11]; at 3.7 µM 0% | [11]; at 11.0 µM 15% | [12]; at 1.2 µM -6% | [12]; at 3.7 µM 17% | [12]; at 11.0 µM 59% | [13]; at 1.2 µM 7% | [13]; at 3.7 µM 6% | [13]; at 11.0 µM 39% | [14]; [16] 32% | [14]; [17] 53%
active: [1]; at 33.0 µM 95% | [1]; at 100.0 µM 98% | [2]; at 33.0 µM 91% | [2]; at 100.0 µM 99% | [3]; at 33.0 µM 74% | [3]; at 100.0 µM 93% | [4]; at 33.0 µM 97% | [4]; at 50.0 µM 78.9% | [4]; at 100.0 µM 97% | [5]; at 33.0 µM 94% | [5]; at 50.0 µM 88.5% | [5]; at 100.0 µM 99% | [6]; at 11.0 µM 85% | [6]; at 33.0 µM 99% | [6]; at 100.0 µM 99% | [7]; [17] 99% | [7]; at 50.0 µM 85.3% | [8]; at 100.0 µM 98% | [9]; [17] 99% | [10]; [17] 99% | [10]; at 50.0 µM 87% | [10]; at 100.0 µM 97% | [11]; at 33.0 µM 74% | [11]; at 100.0 µM 99% | [12]; at 33.0 µM 96% | [12]; at 100.0 µM 99% | [13]; at 33.0 µM 92% | [13]; at 100.0 µM 98% | [14]; at 50.0 µM 77%

Cc1ccc2occ/c(=N\Nc3ccccc3)c2c1
inactive: [1]; at 1.2 µM -3% | [1]; at 3.7 µM -4% | [1]; at 11.0 µM 8% | [1]; at 33.0 µM 33% | [1]; at 100.0 µM 39% | [2]; at 1.2 µM 2% | [2]; at 3.7 µM -5% | [2]; at 11.0 µM 4% | [2]; at 33.0 µM 11% | [2]; at 100.0 µM 16% | [3]; at 1.2 µM 1% | [3]; at 3.7 µM -3% | [3]; at 11.0 µM 4% | [3]; at 33.0 µM 58% | [3]; at 100.0 µM 55% | [4]; at 1.2 µM 5% | [4]; at 3.7 µM -7% | [4]; [16] -16% | [4]; at 11.0 µM 6% | [4]; at 33.0 µM 57% | [4]; [17] 31% | [4]; at 100.0 µM 58% | [5]; at 1.2 µM -4% | [5]; at 3.7 µM -4% | [5]; [16] -11% | [5]; at 11.0 µM -2% | [5]; at 33.0 µM 17% | [5]; [17] 23% | [5]; at 50.0 µM 52.7% | [5]; at 100.0 µM 24% | [6]; at 1.2 µM -2% | [6]; at 3.7 µM -2% | [6]; at 11.0 µM -4% | [6]; at 33.0 µM 39% | [6]; at 100.0 µM 45% | [7]; [16] -1% | [8]; at 1.2 µM -9% | [8]; at 3.7 µM -7% | [8]; at 11.0 µM 5% | [8]; at 33.0 µM -1% | [8]; at 100.0 µM 12% | [9]; [16] -21% | [9]; [17] -23% | [9]; at 50.0 µM -23.1% | [10]; at 1.2 µM -4% | [10]; at 3.7 µM -4% | [10]; [16] -4% | [10]; at 11.0 µM -4% | [10]; at 33.0 µM 64% | [11]; at 1.2 µM -2% | [11]; at 3.7 µM -4% | [11]; at 11.0 µM 7% | [11]; at 33.0 µM 55% | [11]; at 100.0 µM 57% | [12]; at 1.2 µM -1% | [12]; at 3.7 µM -5% | [12]; at 11.0 µM -1% | [12]; at 33.0 µM 59% | [12]; at 100.0 µM 63% | [13]; at 1.2 µM -1% | [13]; at 3.7 µM -4% | [13]; at 11.0 µM 4% | [13]; at 33.0 µM 53% | [13]; at 100.0 µM 57% | [14]; [16] -5% | [14]; [17] 52% | [14]; at 50.0 µM 68.3% | [15]; at 1.2 µM -2% | [15]; at 3.7 µM -1% | [15]; at 11.0 µM 7% | [15]; at 33.0 µM 62% | [15]; at 100.0 µM 64%
active: [4]; at 50.0 µM 73.8% | [7]; [17] 70% | [7]; at 50.0 µM 82.5% | [10]; [17] 70% | [10]; at 50.0 µM 87.8% | [10]; at 100.0 µM 70%

— PubChem BioAssay (NCI)
